# Compound activity from PubChem BioAssay.
# ATXN2 expr inh – inhibitors of ATXN2 expression; actives 0.72% (n = 360,000); Potency, µM (titrated, usually from 57 µM), most hits filed as inhibitors; HEK-293 ATXN2-luciferase reporter, luminescence, 24 h; further: nearly all actives have a fitted effect of over 55% in size
#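 ATXN2-luciferase reporter cells (luciferase flanked by upstream and downstream ATXN2 gene portions) were treated 24 h at 37 °C with compounds at up to 57 uM. SteadyGlo luminescence gave expression; GF-AFC fluorescence gave viability.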
# Nrf2 ARE act – activates Nrf2 signaling. actives 0.31% (n = 410,000). AREc32 ARE-luciferase reporter (MCF7-derived line), luminescence, 24 h. Potency, µM (titrated, usually from 46.1 µM), hits mostly activators; further: nearly all actives have a fitted effect of over 65% in size
#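 ARE-driven firefly luciferase activity in AREc32 cells measured after a 24 hr compound exposure at 37 deg C, using Steady-Glo reagent and a 30 min room-temperature hold.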
# Nrf2 block – Nrf2 pathway inhibition; A549 ARE-Fluc reporter, luciferase luminescence, 18-24 h; Potency, µM (highest dose often 46 µM), usual class: inhibitors; actives 2.1% (n = 360,000); further: nearly all actives have a fitted effect of over 60% in size
#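 Two sequential reads on A549 ARE_Fluc cells exposed to compound for 18-24 h: a CellTiter-Fluor fluorescence read for viability, then a luciferase luminescence read for Nrf2/ARE activity.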
# A549 tox – counter-screen for Nrf2 inhibitors: cytotoxicity in A549 cells. A549 ARE-Fluc cells, CellTiter-Fluor viability, 18-24 h. Potency, µM (titrated, usually from 46 µM), hits mostly inhibitors. actives 0.16% (n = 390,000)
#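 A549 ARE_Fluc cells in 5% FBS OPTI-MEM were exposed to compounds in concentration-response for 18-24 h at 37 deg C. Viability was read by CellTiter-Fluor fluorescence (Ex 405/Em 525) after 30 min, before the luciferase read.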
# S2 tox – reduces viability in counter-screen for ATXN expression inhibitors. S2 cells (HEK-293 line with an ATXN2-luciferase reporter) viability, CellTiter-Fluor protease fluorescence, 24 h. Potency, µM (doses to about 56.7 µM), actives largely listed as cytotoxic. actives 0.49% (n = 400,000). AID 651635; further: nearly all actives have a fitted effect of over 40% in size
# A number is an active result; i = inactive; ? = inconclusive; nt = no result given; ! = not active in a repeat; [ ] = another dose, or the depositor's remark. Most compounds without a hit are left out; they make up all but 2.9% or so of the library. The call rests on the fitted dose curve; in most records, active means well fitted curve in the direction sought with a large enough effect; inconclusive means small, poorly fitted or top-dose-only effect, or another doubt; inactive means no such curve, though single readings can be large; an effect the other way counts as inactive or inconclusive.
SMILES,ATXN2 expr inh,Nrf2 ARE act,Nrf2 block,A549 tox,S2 tox
C/C=C(/C)C(=O)O[C@H]1CC(C)=CC(=O)[C@@]2(C)CC[C@@](O)(C(C)C)[C@H]12,nt,nt,i,i,nt
COc1ccc(N(C(=O)Cc2cccs2)C(C(=O)NC2CCCC2)c2ccncc2)cc1 (stereo unspecified),i,i,?,i,i
CC(O)Cn1nc([N+](=O)[O-])nc1N (stereo unspecified),i,i,i,i,i
CCC(=O)N(CCC(Cc1ccccc1)c1ccco1)Cc1ccco1 (stereo unspecified),i,i,16µM,i,i
COC(=O)c1ccc2nc(-c3ccco3)c(Cc3ccccc3)n2c1,i,?,nt,nt,i
Cc1ccsc1C(=O)OCC(=O)NCC1CCCO1 (stereo unspecified),i,i,?,i,i
Cc1cc(-c2ccc(C)c(S(=O)(=O)N3CCC(C)CC3)c2)on1,nt,i,?,i,nt
COc1cccc(CC(=O)Nc2c(C(=O)N3CCN(c4ccccc4F)CC3)oc3ccccc23)c1,nt,i,i,i,nt
O=S(=O)(c1ccccc1)N1CCN(CC(O)COc2ccc3c(c2)CCC3)CC1 (stereo unspecified),i,i,16µM,i,i
COc1cc2c(cc1NC(=O)CSc1ccccc1)oc1ccccc12,i,i,i,i,i
COc1ccc(NC(=O)N(C)[C@H]2C[C@H]3c4[nH]c5ccc(-c6ccc7c(c6)OCO7)cc5c4CCN3C[C@H]2[C@H](C)O)cc1,16µM,i,nt,nt,20µM
CCC(=O)NC(c1cccc(C)c1)c1cc(Cl)c2cccnc2c1O (stereo unspecified),nt,nt,i,i,nt
CCOc1ccc(NC(=S)N(CCc2c(C)[nH]c3ccccc23)Cc2cccnc2)cc1,i,i,i,i,?
CCCC(=O)N1CCN(c2ccc(NC(=S)NC(=O)c3cccc(C)c3)cc2)CC1,?,i,15µM,i,?
COc1ccc(OC2CCN(S(=O)(=O)c3ccc(OC)c(OC)c3)CC2)cc1,?,i,16µM,i,i
Cc1cc2c(Nc3ccccc3O)ncnc2s1,nt,11µM,nt,nt,i
O=C(O)c1ccccc1Nc1ccc([N+](=O)[O-])c2nonc12,i,i,i,18µM,?
CCc1nnc(NC(=O)c2ccc(S(=O)(=O)N(CC)Cc3ccccc3)cc2)o1,i,i,21µM,i,i
CCOC(=O)N1CCN(S(=O)(=O)c2ccc([N+](=O)[O-])cc2)CC1,i,i,i,i,i
Cc1ccc(C)c(N2CCN(C(=O)c3cc(C)nc4c3c(C)nn4-c3ccccc3)CC2)c1,i,i,i,i,i
S=C(Nc1cccc(Cl)c1)N(CCCN1CCCC1)Cc1cccn1Cc1ccc(Cl)cc1,32µM,i,i,i,28µM
CN(C)C(CNC(=O)c1cc(S(=O)(=O)N(C)Cc2ccccc2)ccc1Cl)c1ccco1 (stereo unspecified),i,i,15µM,i,i
C=CCC[C@H](Cc1ccc(F)cc1)C(=O)OC[C@H](Cc1c[nH]c2ccccc12)NC(=O)[C@H](CC=C)CC(=O)NCCO,?,i,i,i,?
CCS(=O)(=O)c1ncc(Cl)c(C(=O)N(Cc2ccccc2)Cc2ccco2)n1,nt,?,23µM,16µM,nt
CCS(=O)(=O)c1ccc(N=Nc2ccc(O)c3ncccc23)c(OC)c1,?,i,?,18µM,nt
SMILES,ATXN2 expr inh,Nrf2 ARE act,Nrf2 block,A549 tox,S2 tox
O=c1oc(CCO)cc2ccc(C#Cc3ccsc3)cc12,i,2.5µM,i,i,i
NC(=O)NO,7.7µM!,i,i,i,i
CC1CCN(c2oc(/C=C/c3ccc(F)cc3)nc2C#N)CC1,i,i,i,i,i
Cc1cccc(-c2noc(C3CCCCC3)n2)c1,i,i,?,?,i
C[C@H](c1ccccc1)N1C[C@H](COCc2ccccc2)Oc2cc(N3CC[C@@H](N(C)C)C3)ccc2S1(=O)=O,i,i,nt,nt,i
COC(=O)C1CCC(=S)N1C(=O)c1ccccc1 (stereo unspecified),nt,i,i,i,i
Cc1cc2c3c(c1C)C1(C(=O)N3C(C)(C)CC2C)C(C#N)=C(N)Oc2cc(O)ccc21 (stereo unspecified),?,i,?,?,22.4µM
Cc1c(C(=O)NCc2ccc(F)cc2)sc(=O)n1Cc1ccc(C(=O)c2ccccc2)cc1,i,i,nt,nt,i
CCCc1cc(=O)oc2cc(C)cc(OCC(=O)NCC(O)c3ccccc3)c12 (stereo unspecified),i,i,i,i,i
O=C(c1ccc2ncsc2c1)N1CCN(c2nc3ccccc3s2)CC1,?,i,18µM,i,i
Cc1nn(C)c(C(=O)NCc2ccc(Cl)cc2)c1Cl,i,i,?,i,i
Cc1ccc(S(=O)(=O)N2CCOCC2)cc1C(=O)Nc1ccc(N2CCCCCC2)cc1,i,i,20.6µM,i,i
Cn1nnnc1Sc1ncnc2scc(-c3ccccc3S(C)(=O)=O)c12,nt,nt,i,i,nt
CC(C)(C)c1cnc(CSc2cnc(NC(=O)C3CCNCC3)s2)o1,0.31µM,nt,nt,nt,nt
O=C1/C(=C/c2ccccc2)CN(C(=O)CCN2CCOCC2)C/C1=C\c1ccccc1,27µM,i,?,?,21µM
Clc1cccc(Cl)c1C[n+]1ccc2ccccc2c1,nt,i,6.5µM,i,i
O=C(Nc1ccccn1)c1ccc2ccccc2n1,i,3.16µM,?,i,i
Cc1cc(C(=O)Nc2cccc(S(=O)(=O)N3CCCC3)c2)c2ccccc2n1,nt,i,?,i,?
COc1cc(/C=C2/C(=O)NN(c3ccc(C)c(Cl)c3)C2=O)cc([N+](=O)[O-])c1O,nt,i,i,i,i
CC(O)CNCCCOc1ccc(Cl)cc1C(C)(C)C (stereo unspecified),34µM,i,i,i,?
CN1CCN(/N=C/c2ccc(N(C)c3ccccc3)cc2)CC1,i,i,i,i,?
CCOC(=O)N1C/C(=C\c2ccccc2)C(=O)/C(=C/c2ccccc2)C1,nt,11µM,i,i,?
COc1ccc(CC(C)CC(=O)NCCc2ccc(OC)c(OC)c2)cc1 (stereo unspecified),nt,i,i,i,i
Cc1ccccc1S(=O)(=O)Cc1ccc(C(=O)N2CCN(c3cccc(C)c3C)CC2)o1,13µM,i,10µM,?,18µM
C=CCSc1cc(C)nc2c(-c3ccccc3)cnn12,nt,i,?,i,i
Cc1ccccc1-n1c(SCC(=O)N/N=C/c2c(C)nn(-c3ccccc3)c2C)nc2ccccc2c1=O,i,i,?,?,?
O=C(CCCN1C(=O)/C(=C/c2ccc3c(c2)OCO3)SC1=S)Nc1cccc(C(=O)O)c1,?,i,10.3µM,i,i
CCOC(=O)C1CCN(C(=O)COC(=O)CNC(=O)c2sc3ccccc3c2Cl)CC1,nt,i,i,i,i
C=CCn1c2ccccc2c2nnc(SCCCn3c(=O)[nH]c4ccccc43)nc21,?,i,13µM,i,nt
COc1ccccc1N/C(N)=N/c1nc(CSc2ccc(C)cc2)cc(=O)[nH]1,i,i,21µM,i,i
